Holding throughout (assay): NCI-60 one-dose screen, 48 h (100 = growth as untreated, 0 = no growth, -100 = all killed)
Holding throughout (settings): 10 µM unless noted

Test [1] deals with NCI-H23 lung.
Test [2] relates to NCI-H226 lung.
For test [3], the system named is NCI-H322M lung.
The subject of test [4] is HOP-62 NSCLC.
Test [5] deals with NCI-H460 lung.
Test [6] relates to HOP-92 NSCLC.
Test [7] deals with NCI-H522 lung.
Test [8] concerns A549/ATCC NSCLC.
Test [9] concerns 786-0 renal.
For test [10], the system named is COLO 205 colon.
For test [11], the system named is DU-145 prostate.
Test [12] concerns K-562 leukemia.
The subject of test [13] is MALME-3M melanoma.
The subject of test [14] is MDA-MB-231 breast.
Test [15] deals with RXF 393 renal.
The test system of test [16] is SF-268 CNS.
Test [17] deals with SF-295 CNS.
For test [18], the system named is SF-539 CNS.
Test [19] relates to UACC-257 melanoma.
For test [20], the system named is M14 melanoma.

Molecules are shown by their SMILES. This is part of a sample that, as a whole, favours compounds with a hit. Of some 83,000 tested, about 20% had one in any assay.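 Treatment: one concentration, 48 hours, 96-well format. Scoring: percent growth, with anything below 10 considered active.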 Unmarked numbers belong to inactive results. Active and inactive are the calls of the source.

As to `Cc1ccccc1NC(=O)Nc1nc2ccc([N+](=O)[O-])cc2s1`, the growth in test [1] is 5.79% (active); in test [2] it was 15.4%; in [3] it was 9.34% (active); in [4], 2.78% (active); in test [5] it was 5.87% (active); in [6], -24.6% (active). Also, the growth was -10.9% (active) in [7]; 9.2% (active) in test [8]; 13.1% in test [9]; 10.9% in test [10]; 20.3% in [11]; 5.43% (active) in [12]. Further, the growth in test [13] is -6.54% (active); in test [14], 17.6%; in test [15], 12.1%; in [16] it was 18.6%; in test [17], 6.9% (active); in test [18] it was 13.6%. Moreover, the growth is -1.96% (active) in test [19] and 19.9% in test [20].

Take `N#Cc1cnc2ccc(-c3cnc4n[nH]nc4c3)cc2c1N1CCc2cc(F)c(Cl)cc21`: the growth in test [1] is 14.4%; in [2], 11.7%; in test [3], 11.1%; in [4] it was 11.8%; in test [5] it was 17.5%; in [6], 4.22% (active). The growth in [7] is -10.1% (active); in test [8], 11.2%; in test [9] it was 16.7%; in test [10] it was 37.8%; in test [11] it was 14.6%; in test [12] it was 28.1%. Also, the growth is 1.37% (active) in [13]; 21.2% in test [14]; -22.2% (active) in [15]; 16.7% in [16]; 2.19% (active) in [17]; 2.37% (active) in test [18]. For the same molecule, the growth in test [19] is 23.9%; in [20], 21.2%.

Consider `CC1CC(=O)C2=C(C1)Nc1ccc(Br)cc1CC2c1c[nH]c2ccc(Br)cc12` (stereo not given), for which the growth in test [1] is 66.8%; in test [2] it was 65.5%; in [3] it was 70.9%; in test [4] it was 65.2%; in test [5], 34.5%; in [6], 76.6%. The growth in test [7] was 18.4%; in test [8], 42.3%; in test [9] it was 51.2%; in test [10], 66.2%; in [11] it was 71.6%; in test [12], 21.6%. Moreover, the growth in test [13] was 59.3%; in test [14], 68.8%; in test [15] it was 69%; in test [16], 67.8%; in test [17], 4.8% (active); in test [18] it was 54.8%. Moreover, the growth in test [19] was 67.9%; in test [20] it was 29%.

For the molecule `CC(=C(c1ccc(OCCCN(C)C)cc1)c1ccc(OCCCN(C)C)cc1)c1ccc(Cl)cc1`, the growth is 84.8% in [1]; 95.5% in test [2]; 95.1% in test [3]; 99.5% in [4]; 99.6% in test [5]; 77.9% in [6]. The growth in test [7] is 94.1%; in [8], 79.8%; in test [9], 87.4%; in [10] it was 96.6%; in [11], 98%; in test [12], -13.5% (active). Besides, the growth in [13] was 85.8%; in [14], 95.4%; in test [15], 80.6%; in [16], 91.7%; in test [17], 95.2%; in test [18], 81.7%. Also, the growth in [19] was 100%; in [20], 92.7%.

With `COc1ccccc1Cn1cc(C#N)c(N)c1C(=O)c1ccc(Br)cc1`, the growth in test [1] is 91.8%; in [2], 89.5%; in [3] it was 94.6%; in test [4], 104%; in test [5], 96.4%; in test [6] it was 100%. In addition, the growth in [7] was 89.5%; in test [8], 101%; in test [9] it was 102%; in test [10], 113%; in [11], 104%; in test [12], 83.2%. Further, the growth in [13] is 96%; in test [14], 88.7%; in [15] it was 92.1%; in test [16], 96.2%; in [17], 93%; in test [18], 99.8%. For the same molecule, the results for the growth in test [19] and in test [20] were 100% and 98.5%, respectively.

Turning to `O=C(CCCCCCN1CC(=O)N2[C@@H](c3cccs3)c3[nH]c4ccccc4c3C[C@H]2C1=O)NO`, the growth was 94.1% in test [1]; 107% in test [2]; 79.8% in [3]; 91.2% in test [4]; 77.2% in [5]; 69% in test [6]. Also, the growth is 44.7% in test [7]; 98.9% in test [8]; 103% in [9]; 93.1% in [10]; 90.2% in test [11]; 64.7% in [12]. For the same molecule, the growth is 27.2% in [13]; 93.7% in [14]; 89.3% in test [15]; 101% in test [16]; 96.9% in [17]; 73.8% in test [18]. The growth is 66.9% in [19] and 84.3% in [20].

With `COc1cc2cc(Oc3ccc(NC(=O)c4cc(C(F)(F)F)cc(C(F)(F)F)c4)cc3)c(C)nc2cc1OCCN1CCOCC1`, the growth in [1] was 66.9%; in test [2], 70.3%; in [3], 98%; in [4] it was 88.6%; in [5] it was 61.6%; in test [6], 44.8%. Further, the growth was 58.1% in test [7]; 61.4% in [8]; 25.3% in test [9]; 66.7% in test [10]; 87.1% in [11]; 26.5% in [12]. Besides, the growth in [13] is 69.7%; in test [14], 75.7%; in [15], 1.66% (active); in test [16] it was 72.6%; in test [17], 29.7%; in test [18] it was 59.4%. Further, the figures for the growth in test [19] and in [20] were 57.3% and 60.5%, respectively.

For the origin of these results see PubChem BioAssay (NCI).
